For some of these results: Potency and affinity values are given separately. The list shows a part of the results. The source made the active and inactive calls.
Experiments:
[1] = biological target: Inward rectifier potassium channel 2 (Mus musculus) (UniProt P35561); assay: inhibition of Kir2.1 inward rectifier potassium flux – cell-based, FluxOR thallium flux, duplicate, confirmation (AID 2032); conditions: Kir2.1-expressing cells, FluxOR thallium flux fluorescence, at 10 µM; stronger effect = lower value
Chain of Inward rectifier potassium channel 2 (Mus musculus) (P35561 whole entry, looked up): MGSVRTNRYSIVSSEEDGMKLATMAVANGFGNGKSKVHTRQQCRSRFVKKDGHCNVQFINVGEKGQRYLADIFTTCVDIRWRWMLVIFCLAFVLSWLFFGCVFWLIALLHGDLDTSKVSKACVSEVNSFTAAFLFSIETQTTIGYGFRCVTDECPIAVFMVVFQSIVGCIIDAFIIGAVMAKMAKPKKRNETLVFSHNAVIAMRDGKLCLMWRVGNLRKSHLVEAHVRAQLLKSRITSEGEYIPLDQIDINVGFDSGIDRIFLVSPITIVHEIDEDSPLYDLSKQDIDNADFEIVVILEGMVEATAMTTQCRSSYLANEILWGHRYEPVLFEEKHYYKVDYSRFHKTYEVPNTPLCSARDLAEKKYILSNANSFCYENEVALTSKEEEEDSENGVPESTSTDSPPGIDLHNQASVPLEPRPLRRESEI

[2] = parental HEK293 cell activity, no Kir2.1 – FluxOR thallium flux, duplicate, single concentration, counter-screen for Kir2.1 inhibitor project, confirmation (AID 2105;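 active means dye signal at least 3 control SD above or below untreated wells in both duplicates, raw fluorescence within 3, either direction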); conditions: parental HEK293 cells, FluxOR thallium flux fluorescence, at 10 µM; 0% = unstimulated blank wells
[3] = parental CHO-K1 cell activation, no KCNQ2 – FluxOR thallium flux, duplicate, counter-screen for KCNQ2 potentiator project, confirmation (AID 2282;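 active means signal rise of at least 3 SD above the untreated control mean, in both duplicate wells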;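 further: counter screen of KCNQ2 potentiator hits so any rise reflects channel-independent effects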); conditions: parental CHO-K1 cells, FluxOR thallium flux fluorescence; at 10 µM; stronger effect = higher value; zero = vehicle mean+3SD, 100% = vehicle-minus-blank window
[4] = biological target: Potassium voltage-gated channel subfamily KQT member 1 (Homo sapiens) (UniProt P51787); assay: KCNQ1 activation in stable CHO cells – cell-based, FluxOR thallium flux, selectivity assay for KCNQ2 potentiator project, confirmation (AID 2283;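 active means fluorescence ratio rise of at least 3 SD of vehicle wells above their mean, in both replicate wells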;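 further: 0% = vehicle mean plus 3 SD and 100% = vehicle minus unstimulated blank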); conditions: FluxOR thallium flux fluorescence, at 10 µM, stronger effect = higher value, beyond 3SD, as % of vehicle-control signal
Chain of Potassium voltage-gated channel subfamily KQT member 1 (Homo sapiens) (P51787 whole entry, looked up): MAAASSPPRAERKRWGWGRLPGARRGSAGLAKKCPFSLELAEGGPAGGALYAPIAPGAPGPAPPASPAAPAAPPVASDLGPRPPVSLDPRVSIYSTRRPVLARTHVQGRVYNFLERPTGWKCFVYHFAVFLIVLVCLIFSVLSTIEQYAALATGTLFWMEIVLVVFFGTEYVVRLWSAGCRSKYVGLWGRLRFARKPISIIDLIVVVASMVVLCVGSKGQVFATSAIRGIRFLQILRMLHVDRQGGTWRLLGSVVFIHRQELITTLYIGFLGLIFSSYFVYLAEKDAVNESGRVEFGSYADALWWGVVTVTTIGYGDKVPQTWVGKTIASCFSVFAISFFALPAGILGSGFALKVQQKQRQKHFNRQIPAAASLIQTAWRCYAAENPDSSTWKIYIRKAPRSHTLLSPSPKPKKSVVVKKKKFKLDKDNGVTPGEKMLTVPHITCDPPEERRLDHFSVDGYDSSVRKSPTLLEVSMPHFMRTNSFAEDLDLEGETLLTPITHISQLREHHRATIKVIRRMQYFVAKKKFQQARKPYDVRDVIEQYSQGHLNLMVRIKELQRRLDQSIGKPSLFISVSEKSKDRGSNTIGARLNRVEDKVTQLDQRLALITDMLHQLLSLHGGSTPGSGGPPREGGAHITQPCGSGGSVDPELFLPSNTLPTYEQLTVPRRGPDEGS

[5] = biological target: Potassium voltage-gated channel subfamily KQT member 2 (Rattus norvegicus) (UniProt O88943); assay: KCNQ2 potassium channel activity enhancers – cell-based, CHO, FluxOR thallium flux, duplicate, confirmation (AID 2287;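 active means fluorescence ratio rising 3 SD or more over the vehicle control mean in both replicates, plus primary screen hit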;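 further: peak minus minimum thallium fluorescence divided by baseline after K/Tl stimulus; 0% = vehicle mean plus 3 SD and 100% = vehicle minus unstimulated blank difference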); conditions: CHO-KCNQ2 cells, FluxOR thallium flux fluorescence; at 10 µM; stronger effect = higher value
[6] = biological target: Inward rectifier potassium channel 2 (Mus musculus) (UniProt P35561); assay: PubChem AID 2345; conditions: HEK293 Kir2.1, FluxOR thallium flux fluorescence; at 10 µM; stronger effect = higher value;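 further: 0% = vehicle mean plus 3 SD and 100% = vehicle minus no-stimulus blank window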
[7] = biological target: Potassium voltage-gated channel subfamily KQT member 2 (Rattus norvegicus) (UniProt O88943); assay: W236L mutant KCNQ2 current enhancers – cell-based, rat KCNQ2 W236L, CHO, automated patch clamp, mechanism study for KCNQ2 potentiator project (AID 2558;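 active means current increase at least 3 SD of the untreated controls above them in both duplicate recordings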); conditions: at 25 µM
[8] = test system: TRPC4 beta (transient receptor potential cation channel C4), mouse; assay: TRPC4 cation channel opening, retest – cell-based, Fluo4 calcium, HEK293 TRPC4beta/mu-opioid, duplicates, 10 µM, confirmation (AID 2426;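 active means fluorescence ratio normalized to control raised more than 50% in primary screen plus both repeat runs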;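 further: percent rise of integrated ratio over buffer wells lacking compound which define 0%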); conditions: Fluo4 calcium fluorescence, at 10 µM; stronger effect = higher value
[9] = test system: transient receptor potential cation channel C4 beta (TRPC4), mouse; assay: TRPC4 cation channel opening, second retest – cell-based, second round, Fluo4, HEK293 TRPC4beta/mu-opioid, 1 µM, confirmation (AID 2461;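 active means primary screen active and over 50% activation in each of two duplicate runs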); conditions: Fluo4 calcium fluorescence, at 1 µM; stronger effect = higher value
[10] = test system: TRPC4 (transient receptor potential cation channel C4 beta), mouse; assay: potentiation of DAMGO EC20 TRPC4 response – cell-based, second round, Fluo-4, HEK293 TRPC4beta/mu-opioid, 1 µM, confirmation (AID 2554;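 active means primary screen hit whose fluorescence ratio, in both repeats, exceeds the weak agonist control mean by 3 SD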); conditions: DAMGO EC20, Fluo-4 calcium flux, at 1 µM; stronger effect = higher value
[11] = test system: TRPC4 beta (transient receptor potential cation channel C4), mouse; assay: potentiation of DAMGO EC20 TRPC4 response – cell-based, Fluo-4, HEK293 TRPC4beta/mu-opioid, confirmation (AID 2555;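 active means primary screen hit whose calcium fluorescence ratio, in both repeats, exceeds the weak agonist control mean by 3 SD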); conditions: DAMGO EC20, Fluo-4 calcium flux, at 10 µM; stronger effect = higher value
[12] = biological target: Short transient receptor potential channel 4 (Mus musculus) (UniProt Q9QUQ5); assay: blockers of DAMGO-evoked TRPC4 calcium flux – cell-based, Fluo4, HEK293 TRPC4beta/mu-opioid, confirmation (AID 2636;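 active means calcium signal cut by more than 3 SD below the full-agonist control yet still positive, in both repeats and the earlier primary screen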); conditions: at 10 µM; stronger effect = higher value
Chain of Short transient receptor potential channel 4 (Mus musculus) (Q9QUQ5 whole entry, looked up): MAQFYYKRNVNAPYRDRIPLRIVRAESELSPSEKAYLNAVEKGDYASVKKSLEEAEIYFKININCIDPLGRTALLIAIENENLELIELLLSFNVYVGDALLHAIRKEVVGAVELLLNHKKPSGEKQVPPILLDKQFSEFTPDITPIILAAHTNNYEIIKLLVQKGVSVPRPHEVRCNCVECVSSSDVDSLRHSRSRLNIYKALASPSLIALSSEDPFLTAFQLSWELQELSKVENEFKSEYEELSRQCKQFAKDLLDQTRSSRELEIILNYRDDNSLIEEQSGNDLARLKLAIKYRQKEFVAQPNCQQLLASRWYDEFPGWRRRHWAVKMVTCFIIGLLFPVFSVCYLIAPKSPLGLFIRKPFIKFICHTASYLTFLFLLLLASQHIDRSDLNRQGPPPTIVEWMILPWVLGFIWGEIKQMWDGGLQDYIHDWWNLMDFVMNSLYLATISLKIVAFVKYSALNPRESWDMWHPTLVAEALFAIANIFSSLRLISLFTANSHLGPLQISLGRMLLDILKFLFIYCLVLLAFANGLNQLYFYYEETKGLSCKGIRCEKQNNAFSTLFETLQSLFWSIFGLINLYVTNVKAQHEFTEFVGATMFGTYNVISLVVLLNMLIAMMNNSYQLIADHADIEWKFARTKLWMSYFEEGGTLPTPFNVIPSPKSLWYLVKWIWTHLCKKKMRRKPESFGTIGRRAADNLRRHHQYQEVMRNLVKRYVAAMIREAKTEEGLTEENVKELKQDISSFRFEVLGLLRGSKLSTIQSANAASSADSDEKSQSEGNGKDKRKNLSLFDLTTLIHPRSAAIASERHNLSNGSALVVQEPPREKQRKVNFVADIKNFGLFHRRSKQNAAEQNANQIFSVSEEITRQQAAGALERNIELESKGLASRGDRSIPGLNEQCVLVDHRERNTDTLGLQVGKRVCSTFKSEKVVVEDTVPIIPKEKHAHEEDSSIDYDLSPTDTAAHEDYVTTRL

[13] = biological target: Short transient receptor potential channel 4 (Mus musculus) (UniProt Q9QUQ5); assay: blockers of DAMGO-evoked TRPC4 calcium flux – cell-based, second round, Fluo4, HEK293 TRPC4beta/mu-opioid, 1 µM, confirmation (AID 2637;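 active means calcium signal ratio cut to more than 3 SD under the fully stimulated control mean yet still positive, in both repeats and the primary screen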); conditions: at 1 µM; stronger effect = higher value
[14] = biological target: Short transient receptor potential channel 4 (Mus musculus) (UniProt Q9QUQ5); assay: calcium entry via TRPC4 opening agents – cell-based, HEK293 TRPC4/mu-opioid, Fluo-4 calcium, dose response (AID 434937;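 active means primary screen activator hit with a dose response curve and TRPC4 channel activation at any tested dose; inactive means no activation, no dose response, or not a primary hit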)
[15] = biological target: Short transient receptor potential channel 4 (Mus musculus) (UniProt Q9QUQ5); assay: potentiation of DAMGO-evoked TRPC4 calcium signal – cell-based, HEK293 TRPC4/mu-opioid, Fluo-4 calcium, EC20 DAMGO, dose response (AID 434941;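 active means earlier screen potentiator hit that boosts the TRPC4 ion channel at some dose, with a dose response; inactive means no potentiation, no dose response, or not a prior hit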;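 further: calcium entry triggered by an EC20 dose of DAMGO at the co-expressed mu-opioid receptor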)
[16] = biological target: Short transient receptor potential channel 4 (Mus musculus) (UniProt Q9QUQ5); assay: block of DAMGO-driven TRPC4 calcium entry – cell-based, HEK293 TRPC4/mu-opioid, Fluo-4 calcium, dose response (AID 434942;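 active means primary screen inhibitor hit that blocks the TRPC4 channel at some tested dose, yielding a dose curve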)
[17] = biological target: Short transient receptor potential channel 6 (Mus musculus) (UniProt Q61143); assay: TRPC6 blockade by TRPC4 inhibitor hits – cell-based, HEK293, membrane potential dye, duplicate, selectivity assay for TRPC4 inhibitor project, confirmation (AID 434948;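 active means active in primary screen and both duplicates, each dropping signal beyond three positive-control SD with fluorescence still positive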); conditions: HEK293 TRPC6, membrane potential dye fluorescence, at 10 µM, stimulated with maximal-effect acetylcholine; stronger effect = higher value
Chain of Short transient receptor potential channel 6 (Mus musculus) (Q61143 whole entry, looked up): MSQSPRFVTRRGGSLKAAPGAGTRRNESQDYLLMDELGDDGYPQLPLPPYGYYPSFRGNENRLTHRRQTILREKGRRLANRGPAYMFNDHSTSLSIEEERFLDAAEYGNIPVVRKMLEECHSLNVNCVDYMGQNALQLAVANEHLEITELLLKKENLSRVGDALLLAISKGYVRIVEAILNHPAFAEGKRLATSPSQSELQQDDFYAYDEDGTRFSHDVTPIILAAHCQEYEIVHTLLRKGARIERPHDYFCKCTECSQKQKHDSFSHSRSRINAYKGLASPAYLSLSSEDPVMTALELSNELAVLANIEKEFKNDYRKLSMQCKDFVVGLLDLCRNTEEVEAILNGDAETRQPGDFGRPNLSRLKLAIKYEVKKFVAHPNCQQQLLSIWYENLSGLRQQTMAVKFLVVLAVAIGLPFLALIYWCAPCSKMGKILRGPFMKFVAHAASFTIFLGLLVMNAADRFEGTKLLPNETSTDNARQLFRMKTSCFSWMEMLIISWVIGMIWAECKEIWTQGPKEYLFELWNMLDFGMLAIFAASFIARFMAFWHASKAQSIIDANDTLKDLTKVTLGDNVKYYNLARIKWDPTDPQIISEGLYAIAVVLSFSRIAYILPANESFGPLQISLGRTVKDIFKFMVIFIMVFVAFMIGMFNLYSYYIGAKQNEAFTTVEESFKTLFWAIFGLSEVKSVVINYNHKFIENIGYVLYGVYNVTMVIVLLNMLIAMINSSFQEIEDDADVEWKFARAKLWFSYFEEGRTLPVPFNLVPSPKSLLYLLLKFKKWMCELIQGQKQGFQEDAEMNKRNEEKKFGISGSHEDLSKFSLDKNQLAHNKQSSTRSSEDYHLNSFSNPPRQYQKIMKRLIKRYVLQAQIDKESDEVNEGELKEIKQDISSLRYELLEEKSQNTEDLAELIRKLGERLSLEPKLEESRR

[18] = biological target: Short transient receptor potential channel 6 (Mus musculus) (UniProt Q61143); assay: TRPC6 opening by TRPC4 activator hits – cell-based, HEK293, membrane potential dye, duplicate, selectivity assay for TRPC4 activator project, confirmation (AID 434950;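 active means membrane potential signal rise above negative control mean plus 3 SD in both duplicates, also active in the earlier TRPC4 screen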); conditions: HEK293 TRPC6, membrane potential fluorescence, at 10 µM; activation: stronger effect = higher value; outcome: activation
[19] = biological target: Short transient receptor potential channel 6 (Mus musculus) (UniProt Q61143); assay: positive modulators of mouse TRPC6 channel – HEK293 cells, membrane potential dye, duplicate, selectivity assay for TRPC4 potentiator project, confirmation (AID 434952;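 active means compound raising the membrane signal above positive-control mean plus 3 SD in both repeats, and a primary screen hit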); conditions: HEK293 TRPC6, membrane potential dye fluorescence, at 10 µM, maximal acetylcholine added after compound; stronger effect = higher value
[20] = biological target: Short transient receptor potential channel 4 (Mus musculus) (UniProt Q9QUQ5); assay: calcium flux activators in TRPC4/5HT1a cells, counter-screen for TRPC4 activator project, cell-based, second counter screen, HEK293 TRPC4/5HT1a, Fluo-4 (AID 434977;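 active means calcium signal rise above buffer-control mean plus 5 SD in both duplicates, and also a hit in the primary screen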;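 further: plate controls were assay buffer for no effect and maximal serotonin response for full effect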); conditions: Fluo-4 calcium flux, at 10 µM; stronger effect = higher value
[21] = serotonin-gated TRPC4 signal block – cell-based, second counter screen, HEK293 TRPC4/5HT1a, Fluo-4, counter-screen for TRPC4 inhibitor project, confirmation (AID 434978;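 active means primary screen active whose calcium signal fell more than 3 SD beyond the full-serotonin control mean in both duplicate plates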;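 further: serotonin given first at submaximal then at maximal dose after compound preincubation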); conditions: Fluo-4 calcium flux, at 10 µM, serotonin added to trigger calcium flux; stronger effect = higher value
[22] = test system: TRPC4 (mouse), co-expressed with 5HT1a in HEK293; assay: enhancement of serotonin-evoked TRPC4 response – cell-based, second counter screen, HEK293 TRPC4/5HT1a, Fluo-4, counter-screen for TRPC4 potentiator project, confirmation (AID 434979;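 active means signal rise over 3 SD above mean of control wells given weak agonist, in both repeats and first screen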); conditions: Fluo-4 calcium flux, at 10 µM, serotonin added at its EC20 dose; stronger effect = higher value
[23] = nonspecific calcium rise without TRPC4 – cell-based, HEK293 mu-opioid receptor line, counter-screen for TRPC4 activator project, confirmation (AID 449723;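 active means hit in primary screen, with calcium signal over 5 SD above buffer well mean in both duplicates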;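 further: counter screen cells carry the mu-opioid receptor alone and lack TRPC4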); conditions: HEK293 mu-opioid cells, Fluo-4 calcium fluorescence, at 10 µM; stronger effect = higher value
[24] = nonspecific potentiation of DAMGO calcium response – cell-based, HEK293 mu-opioid receptor line, counter-screen for TRPC4 allosteric potentiator project, confirmation (AID 449724;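 active means calcium signal rise more than 3 SD above the low-dose agonist control mean, in both duplicate plates and the primary screen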); conditions: HEK293 mu-opioid receptor cells, Fluo-4 calcium flux, at 10 µM, compound added before EC20 DAMGO stimulus; stronger effect = higher value
[25] = biological target: Potassium voltage-gated channel subfamily KQT member 1 (Homo sapiens) (UniProt P51787); assay: blockers of human KCNQ1 channel – cell-based, Tl flux, duplicate, confirmation (AID 588353;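 active means primary screen active, with duplicate mean exceeding buffer control mean plus 3 SD of buffer wells, cut at about 28% in these data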;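 further: 0% = buffer control ratio and 100% = XE991 inhibitor control ratio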); conditions: KCNQ1 cell line, FluxOR thallium flux fluorescence; at 10 µM; stronger effect = higher value
[26] = nonspecific activity in CHO-K1 cells without KCNQ1 – parental CHO cells, Tl flux, counter-screen for KCNQ1 inhibitor project (AID 588366;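 active means mean of duplicate thallium-flux fluorescence ratios in parental host cells more than 5 SD below the buffer control mean, cut at about 0.38 in these data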;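 further: ratio is peak minus minimum fluorescence divided by baseline fluorescence; actives read low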); conditions: parental CHO-K1, FluxOR thallium flux fluorescence ratio; at 10 µM; stronger effect = lower value; zero means no signal rise above baseline
[27] = biological target: Potassium voltage-gated channel subfamily KQT member 2 (Rattus norvegicus) (UniProt O88943); assay: block of rat KCNQ2 potassium channel – cell-based, selectivity assay for KCNQ1 inhibitor project (AID 651746;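 active means mean percent inhibition of the KCNQ2 thallium signal more than 5 SD above the buffer-only control wells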;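 further: 0% = buffer control wells and 100% = XE-991 inhibitor control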); conditions: KCNQ2 cells, FluxOR thallium flux fluorescence, at 10 µM; stronger effect = higher value
[28] = biological target: Potassium voltage-gated channel subfamily E member 1 (Homo sapiens) + Potassium voltage-gated channel subfamily KQT member 1 (Homo sapiens) (UniProt P15382+P51787); assay: block of human IKs channel complex – CHO-K1 cells, thallium flux, FluxOR, selectivity assay for KCNQ1 inhibitor project (AID 652147;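 active means mean percent inhibition of duplicate wells above the buffer-only control mean plus 3 SD of those controls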); conditions: KCNQ1/KCNE1 cells, FluxOR thallium flux fluorescence; at 10 µM
Chain of Potassium voltage-gated channel subfamily E member 1 (Homo sapiens) + Potassium voltage-gated channel subfamily KQT member 1 (Homo sapiens) (P51787 whole entry, looked up): as the sequence (P51787 whole entry, looked up) above

[29] = nonspecific flux increase, KCNQ1-free cells – parental CHO cells, counter-screen for KCNQ1 potentiator project (AID 493006;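 active means duplicate-averaged activation above buffer control mean plus 5 SD of those controls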); conditions: parental CHO-K1 cells, FluxOR thallium flux, at 10 µM; stronger effect = higher value
[30] = biological target: Potassium voltage-gated channel subfamily KQT member 1 (Homo sapiens) (UniProt P51787); assay: enhancement of KCNQ1 channel thallium flux – FluxOR thallium flux, CHO cells, duplicates, confirmation (AID 493007;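 active means potentiation averaged over duplicate wells exceeding buffer-only control mean by more than 3 SD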;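 further: cells depolarized by a potassium plus thallium sulfate stimulus after compound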); conditions: KCNQ1 cell line, FluxOR thallium flux fluorescence, at 10 µM; stronger effect = higher value, % of reference activator effect, buffer zero
[31] = biological target: Potassium voltage-gated channel subfamily KQT member 2 (Rattus norvegicus) (UniProt O88943); assay: KCNQ2 thallium flux enhancement – KCNQ2-CHO-K1 cells, selectivity assay for KCNQ1 potentiator project (AID 493009;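 active means mean duplicate potentiation above the buffer control mean plus 5 SD of buffer wells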;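 further: assay conditions were tuned for KCNQ1 rather than KCNQ2 modulators; signal is max minus min fluorescence divided by baseline after thallium stimulus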); conditions: FluxOR thallium flux fluorescence, at 10 µM; stronger effect = higher value, scaled: buffer 0, activator control 100
[32] = biological target: Potassium voltage-gated channel subfamily KQT member 1 (Homo sapiens) (UniProt P51787); assay: KCNQ1 activators by electrophysiology – IonWorks patch clamp, KCNQ1-CHO cells, orthogonal assay for KCNQ1 potentiator project, confirmation (AID 493184;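 active means current rise at least 3 SD above the untreated control mean in each of two repeat wells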); conditions: automated patch clamp current, at 10 µM; stronger effect = higher value

O=C(NNC1=C(C(=O)C(F)(F)F)CCC1)c1ccncc1
active: potentiation, less the hit threshold [5] 1.3%
inactive: outcome [1] | outcome [2] | activity increase over 3SD of controls [3] -5.7% | activation over 3SD threshold [4] -11.4% | activity over 3SD threshold [6] -36.3% | outcome [7]

C/C(=N\NC(=O)c1ccoc1C)c1ccccc1O
inactive: outcome [1] | outcome [2] | activation over 3SD threshold [4] -7.3% | activity over 3SD threshold [6] -16.7% | outcome [7]
active: activity increase over 3SD of controls [3] 53.8% | potentiation, less the hit threshold [5] 52.9%

COc1ccc(C(=O)Nc2ncc3c(n2)-c2ccccc2CC3)cc1
inactive: outcome [1] | outcome [2] | activity increase over 3SD of controls [3] -7.8% | potentiation, less the hit threshold [5] -1% | activity over 3SD threshold [6] -29.6% | outcome [7]
active: activation over 3SD threshold [4] 8.3%

CCc1ccc(-c2nn(-c3ccccc3)cc2CSC(=N)N)cc1
inactive: outcome [2] | outcome [9] | outcome [10] | outcome [11] | outcome [12] | outcome [13] | outcome [14] | outcome [15] | outcome [16] | outcome [17] | outcome [18] | outcome [19] | outcome [21] | outcome [22] | outcome [24] | outcome [28]
active: Tl flux remaining, % of negative control (stronger effect = lower value) [1] 33.5% | activation [8] 125% | activation [20] 43.7% | activation [23] 24.4% | inhibition [25] 126% | fluorescence ratio (Tl flux) [26] 0.302 | inhibition [27] 114%

CC1=C/C(=N\OS(=O)(=O)c2ccccc2)C=CC1=O
inactive: outcome [1] | outcome [2] | activity increase over 3SD of controls [3] -13.5% | activation over 3SD threshold [4] -8.8% | activity over 3SD threshold [6] -51.4% | outcome [7] | outcome [29] | outcome [30] | outcome [31] | outcome [32]
active: potentiation, less the hit threshold [5] 0.8%

Reference: PubChem BioAssay
